Screens from PubChem.
Compounds with a hit are over-represented: about 17% of the library has one in this group of screens.
ClpP mod: qHTS Assay for Activators of ClpP; ATP-dependent Clp protease proteolytic subunit (Bacillus subtilis (strain 168)), P80244; purified B. subtilis ClpP, FRET peptide cleavage, 20 min; Potency, µM (top dose mostly 57.5 µM), without a hit: at the top dose activity change, negative = active; hit rate 1.9% among 340,000; active = well fitted falling curve with a large enough effect; inconclusive = small, poorly fitted or top-dose-only effect; inactive = no such curve, though single readings can be large or run the other way; also: the source files actives as falling curves though it sought activators and does not explain the sign; nearly all actives have a fitted effect of over 65% in size
Target sequence (P80244 whole entry, looked up): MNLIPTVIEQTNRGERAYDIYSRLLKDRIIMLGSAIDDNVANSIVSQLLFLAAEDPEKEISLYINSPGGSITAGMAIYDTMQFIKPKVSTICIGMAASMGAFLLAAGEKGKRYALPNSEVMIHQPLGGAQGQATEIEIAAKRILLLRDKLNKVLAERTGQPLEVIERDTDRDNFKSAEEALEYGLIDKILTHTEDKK
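FRET quenching reversal measured ClpP activation: 10 microg/mL B. subtilis ClpP at pH 8 with the FRET-FV decapeptide, read at 430 nm after 320 nm excitation. The 20-min minus 0-min signal was scaled between DMSO/no-enzyme wells and ADEP (5.8 microM final).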
TDP1 block: qHTS Assay for Inhibitors of Tyrosyl-DNA Phosphodiesterase (TDP1); Potency, µM (titrated, usually from 130 µM), inactives show at the highest dose activity change, negative = inhibition, most hits filed as inhibitors; recombinant TDP1, AlphaScreen DNA substrate cleavage; hit rate 0.28% among 350,000; AID 485290, 2010; also: % is scaled to controls: 0 for no effect and ±100 for the full control effect; nearly all actives have a fitted effect of over 40% in size
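Signal: AlphaScreen proximity between streptavidin donor and anti-FITC acceptor beads on intact substrate. Reaction: Tdp1 1 nM, substrate 15 nM final, 5 min RT after 15 min compound preincubation.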
DT40 TDP1 CPT: qHTS for Inhibitors of human tyrosyl-DNA phosphodiesterase 1 (TDP1): qHTS in cells in presence of CPT. chicken DT40 Tdp1-/-;hTDP1 cells + 20 nM CPT, ATP luminescence, 48 h. Potency, µM (series often up to 46.2 µM), for inactives: at the highest dose activity change, negative = growth inhibition, most hits filed as inhibitors. hit rate 12% among 420,000; also: % is scaled to controls: 0 for no effect and ±100 for the full control effect; nearly all actives have a fitted effect of over 55% in size
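Cell growth measured by CellTiter-Glo luminescence after a minimum 48 h, 37 C compound exposure with 20 nM CPT in Tdp1-knockout DT40 cells stably expressing hTDP1, seeded 400/well; qHTS titration format.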
TDP1 cell noCPT: qHTS for Inhibitors of human tyrosyl-DNA phosphodiesterase 1 (TDP1): qHTS in cells in absence of CPT. Potency, µM (titrated, usually from 46.2 µM), without a hit: at the top dose activity change, negative = growth inhibition, most hits filed as inhibitors. AID 686978, 2013. DT40 Tdp1-/- hTDP1 cells, no CPT, ATP luminescence, 48 h. hit rate 15% among 420,000; also: % is scaled to controls: 0 for no effect and ±100 for the full control effect; nearly all actives have a fitted effect of over 55% in size
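Camptothecin absent (DMSO only). Human TDP1-complemented DT40 knockout cells, 400 cells/well, 37 °C for minimum 48 hr; ATP measured via CellTiter-Glo, 30 min dark incubation, luminescence.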
* hit, by the source's call; ? = inconclusive; · = no result given; [ ] = another dose, or the depositor's remark. Unless noted, calls follow the shape of the dose curve; as a rule, active = well fitted curve in the direction sought with a large enough effect; inconclusive = small, poorly fitted or top-dose-only effect, or another doubt; inactive = no such curve, though single readings can be large; an effect the other way counts as inactive or inconclusive. Potency is read from the fitted curve at half-maximal effect.

SMILES | ClpP mod | TDP1 block | DT40 TDP1 CPT | TDP1 cell noCPT
COc1ccc(CC(=O)Nc2ccc3nc(Nc4cccc(Cl)c4)cc(C)c3c2)cc1OC | 3.7% | 6.2% | 18.4µM* | 16.4µM*
Cc1oncc1C(=O)N1CCCC(CO)(Cc2ccc(F)cc2F)C1 (stereo not given) | · | 1.4% | 6.6% | -21.0%
CCc1nc2ccc(C(=O)NCCOc3ccc(OC)cc3)cn2c1N(CCC(C)C)CCN(C)C | -13.8% | · | -89.3% | -77.8%
CCOc1ccc(S(=O)(=O)Nc2cccc(Cl)c2)cc1 | -2.9% | · | 23.1µM* | ?
CCOC(=O)C1=C(CN2CCC(C)CC2)NC(=O)NC1c1ccc(OC(C)C)cc1 (stereo not given) | 0.8% | 0.0% | 23.1µM* | ?
O=C(Nc1ccc(Cl)cc1F)C1CCN(S(=O)(=O)c2cccc3nonc23)CC1 | -8.0% | 12.4% | 3.8% | -18.1%
Cc1ccsc1C(=O)N(Cc1cc2cc3c(cc2nc1N1CCOCC1)CCC3)CC1CCCO1 (stereo not given) | · | · | -9.9%[9.04 µM] | -2.9%
O=C(NCCc1nc2ccccc2n1CCCOc1ccccc1)C1CCCCC1 | -0.3% | 1.0% | 10µM* | 11.2µM*
CSCCOC(=O)C1=C(C)Nc2ccc(C)cc2S1 | 0.7% | 7.9% | 20.6µM* | 16.4µM*
CCOc1ccc(N2C=Nc3ccc(OCC)cc3C2)cc1 | -2.8% | · | 20.6µM* | 18.4µM*
O=C(CCSCc1ccccc1Cl)N1CCN(c2ccc(F)cc2)CC1 | -1.2% | 7.8% | ? | ?
Cc1ccc2c(c1)CN(CCNC(=O)c1ccc3nc(C)[nH]c3c1)CC(C)O2 (stereo not given) | · | · | 7.0%[9.04 µM] | -7.2%
COCCN1Cc2cccc(C(=O)Nc3ccc(C)cc3C)c2C1=O | 0.0% | 7.0% | -16.6% | -19.3%
Cc1ccc2c(C)ccnc2c1 | -11.3% | · | 10µM* | 7.08µM*
COc1ccc(CN(CC(=O)NCc2ccccc2)C(=O)CCC(=O)Nc2ccccn2)cc1 | · | -1.5% | -27.4% | ?
CCCC(=O)NC(c1ccc(Cl)cc1)c1ccc2cccnc2c1O (stereo not given) | · | · | 4.11µM* | 4.11µM*
Cc1ccc(-n2c(O)c(C=NC3CCS(=O)(=O)C3)c3ccccc3c2=O)cc1C (stereo not given) | -2.3% | 6.1% | 10.3µM* | 18.4µM*
CC[C@H](C)/C=C(C)/C=C/C(=O)Cc1cc(O)c(C)c(O)c1C=O | -2.7% | · | ? | ?
COc1ccc2nc(NC(=O)c3ccccc3F)sc2c1 | 4.2% | 0.8% | -24.2% | ?
Nc1c(C(=O)c2ccc(Cl)cc2)sc2nsc(SCCN3CCOCC3)c12 | · | 2.5% | 4.61µM* | 9.2µM*
CC[C@H](C)[C@H](NC(N)=O)C(=O)Nc1ccccc1F | · | 0.0% | -1.4% | -13.7%
OCCOCCNc1ncnc2nc[nH]c12 | 1.2% | 0.0% | -1.9% | -5.8%
COc1cccc2c1cc1c(=O)n(CC(=O)N3CCN(c4ccc(Cl)cc4)CC3)nc(C)n12 | -18.0% | 2.9% | -5.4% | -11.7%
COC(=O)CNC(=O)COC(=O)Cc1ccc(Cl)cc1 | 1.5% | 2.9% | 0.5% | 17.2%
O=C(Nc1ccccc1C(=O)OCc1cc(=O)n2c3c(sc2n1)CCCC3)c1ccccc1 | -25.1% | 3.8% | 20.6µM* | ?
SMILES | ClpP mod | TDP1 block | DT40 TDP1 CPT | TDP1 cell noCPT
COc1cc(OC)c(N(C)S(=O)(=O)c2cccc(C(=O)OCc3c(C)noc3C)c2)cc1Cl | · | 2.6% | ? | 23.1µM*
O=C(O)CCn1c(=O)oc2cc(S(=O)(=O)N3CCCC3)ccc21 | 0.1% | -3.3% | 24.7% | -7.2%
Cc1ccc(Cl)cc1NC(=O)Cn1c(=O)cc(C)c2c(C)nn(C)c21 | -2.0% | 4.5% | 11.6µM* | ?
CC(C)CCNC(=O)[C@H](Cc1ccccc1)N1Cc2ccccc2C1=O | -1.7% | · | ? | -11.5%
COc1ccc(N2CCN(Cc3cc(=O)oc4cc(C)c(Cl)c(C)c34)CC2)cc1 | 1.5% | 2.3% | 14.6µM* | 9.2µM*
CCOc1ccc(C(=O)n2cc(C(=O)OC)c3ccccc32)cc1OCC | 0.5% | · | ? | ?
Cc1ccc(C)c(N(C)C(=O)C2CCN(S(=O)(=O)c3cccc4nsnc34)CC2)c1 | 0.2% | -2.3% | 16.4µM* | 13µM*
CCOc1ccc(C(=O)Nc2cccc(C(C)=O)c2)cc1[N+](=O)[O-] | · | -3.0% | 0.2% | -18.5%
CCN(C(=S)NC(=O)c1ccccc1Br)C1CCCCC1 | -1.1% | 7.6% | 16.4µM* | ?
Cc1nnc(NC(=O)CSC2=NN3CCCC(=O)N=C3S2)s1 | 2.0% | -6.7% | -25.5% | -21.0%
CC(C)(C)n1cnc2cc(NCc3ccccc3Cl)ccc21 | -12.9% | 10.0% | ? | 14.6µM*
CC(=O)N(Cc1ccc(F)cc1)Cc1nc2ccccc2c(=O)[nH]1 | · | 0.0% | ? | ?
O=C(Nc1ccc(S(=O)(=O)Nc2nccs2)cc1)c1cnc(Cl)c(Cl)c1 | 0.8% | · | ? | ?
CCOc1ccc(CCNC(=O)c2cccc(S(=O)(=O)N3CCCC3)c2)cc1OCC | -1.4% | 5.3% | ? | ?
CC(=O)NCCNc1nc(-c2ccc(N(C)C)cc2)nc2ccccc12 | · | 4.5% | ? | ?
CCc1nc(N)nc(N)c1-c1ccc(NCCN)c([N+](=O)[O-])c1 | -2.5% | · | 8.2µM* | 2.59µM*
CCn1c(CCNC(=O)c2ccc(OC)cc2)nnc1SCc1ccc(Cl)cc1Cl | 1.3% | 0.0% | ? | ?
CCc1ccc(C2CC(=O)N(c3cccc(C(F)(F)F)c3)C3=C2C(=O)OC3)cc1 (stereo not given) | -2.1% | 0.6% | 7.8% | -5.9%
COc1ccc(CCNC(=O)c2ccc(Cn3c(=O)c4ccccc4n(Cc4cccc(Cl)c4)c3=O)cc2)cc1OC | ? | 3.6% | 20.6µM* | 10.3µM*
COc1ccc(-n2c(COc3ccc(Cl)cc3)nnc2SCc2ccc(C#N)cc2)cc1 | -1.9% | 0.0% | ? | 23.1µM*
COC(=O)[C@@]12C[C@@H](CC(=O)NCCCCc3ccccc3)C(=O)N(Cc3cccc4ccccc34)C1=CCC(C)(C)C2 | -3.1% | · | ? | 20.6µM*
O=S(=O)(Nc1ccccc1)c1ccc(-c2csnn2)cc1 | · | 5.1% | ? | 23.1µM*
Cc1ccc(-c2csc(NC(=O)c3ccc([N+](=O)[O-])o3)n2)cc1 | -1.0% | 5.7% | ? | ?
O=C1CCc2ccc(NS(=O)(=O)c3ccc(F)cc3)cc2N1 | · | 5.7% | ? | ?
CC(C)(C)n1nc2c(c1NC(=O)c1cccc(Cl)c1)CS(=O)(=O)C2 | -2.2% | 6.2% | -4.9% | 22.1%
c1ccc(CCCNc2ncnc3nc[nH]c23)cc1 | 0.1% | 2.6% | ? | 20.6µM*
COc1ccccc1OCC(=O)NCCCn1ccnc1 | -1.8% | 4.9% | -1.5% | -2.9%
